Measurements: PubChem BioAssay AID1159580 (chemical genetic matrix, 2015)
Where “and” joins values, the source holds several entries; their conditions need not be identical. Equal entries are not always repeated. Among all 5,500 compounds or so, about 2,000 (36%) were called active. Roughly 18% stayed inconclusive and do not appear here. Rule as the data show it: active = normalized growth mostly below about 0.91 (no sharp cut-off); inconclusive = no clear call, values can overlap the other calls; inactive = mostly above about 0.92. The list shows a part of the results.

Experiment: chemical genetic growth profiling, strain panel (AID 1159580);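 also: tested at 20 µM; growth read once vehicle control cultures reached saturation at 30 °C; 1 = growth at the plate median or of vehicle wells; lower values mean less growth of the strain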
Settings: S. cerevisiae deletion strains, growth OD

Measured: normalized growth

CCCCOC(=O)c1ccccc1C(=O)OCCCC
inactive: locus YAL013W, strain DEP1, hits give low values 0.988 | locus YAL021C, strain ccr4, hits give low values 0.979 | locus YAL026C, strain drs2, hits give low values 0.989 | locus YAL030W, strain snc1, hits give low values 0.979 | locus YBL061C, strain skt5, hits give low values 0.986 | locus YBR009C, strain hhf1, hits give low values 0.968 | locus YBR021W, strain FUR4, hits give low values 0.955 | locus YBR023C, strain chs3, hits give low values 0.98 | locus YBR171W, strain sec66, hits give low values 0.959 | locus YBR229C, strain ROT2, hits give low values 0.981 | locus YBR231C, strain swc5, hits give low values 0.983 | locus YBR279W, strain paf1, hits give low values 0.994 | locus YCL011C, strain gbp2, hits give low values 0.979 | locus YCL016C, strain dcc1, hits give low values 0.985 | locus YCL029C, strain bik1, hits give low values 0.976 | locus YCL061C, strain MRC1, hits give low values 0.984 | locus YCL069W, strain vba3, hits give low values 0.985 | locus YCR088W, strain abp1, hits give low values 0.98 | locus YDL005C, strain med2, hits give low values 0.97 | locus YDL035C, strain GPR1, hits give low values 0.986 | locus YDL040C, strain nat1, hits give low values 0.985 | locus YDL074C, strain BRE1, hits give low values 0.984 | locus YDL101C, strain DUN1, hits give low values 0.986 | locus YDL134C, strain PPH21, hits give low values 0.988 | locus YDL185W, strain tfp1, hits give low values 0.961 | locus YDL192W, strain arf1, hits give low values 0.983 | locus YDR001C, strain nth1, hits give low values 0.984 | locus YDR069C, strain doa4, hits give low values 0.983 | locus YDR101C, strain arx1, hits give low values 0.984 | locus YDR137W, strain rgp1, hits give low values 0.905 | locus YDR150W, strain NUM1, hits give low values 0.989 | locus YDR159W, strain sac3, hits give low values 0.993 | locus YDR162C, strain NBP2, hits give low values 0.976 | locus YDR195W, strain ref2 1.07 | locus YDR297W, strain sur2, hits give low values 0.984 | locus YDR318W, strain mcm21, hits give low values 0.979 | locus YDR334W, strain swr1, hits give low values 0.991 | locus YDR335W, strain msn5, hits give low values 0.992 | locus YDR388W, hits give low values 0.961 | locus YDR392W, strain spt3, hits give low values 0.941 | locus YDR502C, strain sam2, hits give low values 0.977 | locus YEL003W, strain gim4, hits give low values 0.987 | locus YEL037C, strain rad23, hits give low values 0.992 | locus YEL061C, strain CIN8 (second series), hits give low values 0.989 | locus YEL061C, strain CIN8, hits give low values 0.992 | locus YER015W, strain faa2, hits give low values 0.986 | locus YER016W, strain bim1, hits give low values 0.986 | locus YER110C, hits give low values 0.974 | locus YER111C, strain swi4, hits give low values 0.999 | locus YER155C, strain BEM2 (second series), hits give low values 0.968 | locus YER155C, strain BEM2, hits give low values 0.98 | locus YER167W, strain BCK2, hits give low values 0.981 | locus YFR010W, strain ubp6, hits give low values 0.998 | locus YGL078C, strain dbp3, hits give low values 0.982 | locus YGL086W, strain mad1, hits give low values 0.98 | locus YGL167C, strain pmr1, hits give low values 0.957 | locus YGL173C, strain kem1, hits give low values 0.98 | locus YGL227W, strain vid30, hits give low values 0.984 | locus YGL240W, strain doc1, hits give low values 0.973 | locus YGL248W, strain PDE1, hits give low values 0.976 | locus YGL253W, strain hxk2, hits give low values 0.987 | locus YGR078C, strain PAC10, hits give low values 0.981 | locus YGR135W, strain pre9, hits give low values 0.988 | locus YGR229C, strain SMI1, hits give low values 0.948 | locus YGR252W, strain gcn5, hits give low values 0.992 | locus YHR013C, strain ard1, hits give low values 1.03 | locus YHR027C, strain rpn1, hits give low values 0.987 | locus YHR030C, strain SLT2, hits give low values 0.969 | locus YHR079C, strain IRE1 (second series), hits give low values 0.972 | locus YHR079C, strain IRE1, hits give low values 0.962 | locus YHR094C, strain hxt1, hits give low values 0.973 | locus YHR129C, strain ARP1, hits give low values 0.996 | locus YHR142W, strain chs7, hits give low values 0.944 | locus YHR200W, strain rpn10, hits give low values 0.985 | locus YIL066C, strain RNR3, hits give low values 0.972 | locus YIL073C, strain SPO22, hits give low values 0.867 | locus YIL125W, strain kgd1, hits give low values 0.988 | locus YIR030C, strain dcg1, hits give low values 0.978 | locus YJL092W, strain hpr5, hits give low values 0.98 | locus YJL095W, strain BCK1 (second series), hits give low values 0.985 | locus YJL095W, strain BCK1, hits give low values 0.979 and 0.96 | locus YJL115W, strain asf1, hits give low values 0.988 | locus YJL129C, strain trk1, hits give low values 0.886 | locus YJL134W, strain LCB3, hits give low values 0.984 | locus YJL154C, strain vps35, hits give low values 0.985 | locus YJL164C, strain tpk1, hits give low values 0.961 | locus YJL166W, strain qcr8, hits give low values 0.974 | locus YJL168C, strain set2, hits give low values 0.985 | locus YJL187C, strain SWE1 (second series), hits give low values 0.968 | locus YJL187C, strain SWE1, hits give low values 0.983 | locus YJR043C, strain POL32, hits give low values 0.982
